Common to all, as to test: PBM binding z-score (relative to random genomic background probes); higher = stronger binding; sequences stand for … in GC…GCGATTGACAGCGTAGAATGAAGG
Experiment [1] has as its system PPARg:RXRa DBDmut IVT, anti-RXR (DBD mutation: RXRa K156A/R161A, NR concentration 270 nM, RXRa partner concentration 90 nM). The method in brief:
(§1)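 Binding z-scores take random background probes as their reference. They come from custom Agilent 4×180K protein-binding microarrays incubated 1 h with ligand-free nuclear receptor dimers, with antibodies against each partner (one per run) detecting binding. Scanned fluorescence was regression-normalized.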

For experiment [2], the system named is PPARg:RXRa IVT, anti-PPARg (NR concentration 270 nM, RXRa partner concentration 90 nM). The method in brief:
as §1

In experiment [3] the test system is PPARg DBDmut:RXRa IVT, anti-PPARg (DBD mutation: PPARg1 K132A/R137A, NR concentration 270 nM, RXRa partner concentration 90 nM). In short, it runs like this:
as §1

Experiment [4] deals with PPARg DBDmut IVT, anti-PPARg (DBD mutation: PPARg1 K132A/R137A, NR concentration 270 nM). In short, it runs like this:
as §1

Experiment [5] relates to PPARg homodimer (NR concentration 180 nM). The method in brief:
as §1

The subject of experiment [6] is PXR:RXRa (NR concentration 270 nM, RXRa partner concentration 90 nM). In short, it runs like this:
as §1

The test system of experiment [7] is PXR homodimer (NR concentration 270 nM). The method in brief:
as §1

The subject of experiment [8] is RARa:RXR (NR concentration 270 nM, RXRa partner concentration 90 nM). The method in brief:
as §1

In experiment [9] the test system is RARa homodimer (NR concentration 270 nM). The method in brief:
as §1

Experiment [10] has as its system RARb:RXRa (NR concentration 270 nM, RXRa partner concentration 90 nM). The method in brief:
as §1

For experiment [11], the system named is RARb homodimer (NR concentration 270 nM). The method in brief: as §1
Experiment [12] concerns RARg:RXRa (NR concentration 270 nM, RXRa partner concentration 90 nM). In short, it runs like this:
as §1

Experiment [13] concerns RARg homodimer (NR concentration 270 nM). In short, it runs like this: as §1
The test system of experiment [14] is RXRa DBDmut IVT, anti-RXR (DBD mutation: RXRa K156A/R161A, NR concentration 90 nM). The method in brief:
as §1

Experiment [15] relates to RXRa homodimer (NR concentration 180 nM). The method in brief:
as §1

In experiment [16] the test system is THRa:RXRa (NR concentration 90 nM, RXRa partner concentration 90 nM). The method in brief:
as §1

The test system of experiment [17] is THRa homodimer (NR concentration 90 nM). The method in brief: as §1
For experiment [18], the system named is VDR homodimer (NR concentration 270 nM). In short, it runs like this: as §1

In the case of TCGATTAGTTGAAGGGCAACCGACGAGTCCGTTT, the PBM binding z-score was 1.72 in experiment [1]; 0.195 in experiment [2]; 0.000817 in experiment [3]; 0.136 in experiment [4]; -0.0561 in experiment [5]; 0.157 in experiment [6]. Moreover, the PBM binding z-score in experiment [7] stood at 0.0884; in experiment [8] it was 0.128; in [9], 0.353; in experiment [10], 1.2; in experiment [11], 1.04; in experiment [12] it was 0.11. For the same sequence, the PBM binding z-score in experiment [13] is 0.294; in experiment [14], 1.01; in experiment [15], 0.397; in experiment [16] it was -0.146; in experiment [17], -0.591; in [18] it was 0.943.

Take AGTCAAAGTTCAGGACGAAGTAACGTAAAGCACG: the PBM binding z-score was -0.478 in experiment [1]; 1.38 in [2]; 0.781 in experiment [3]; 0.688 in experiment [4]; 1.46 in experiment [5]; 2.02 in experiment [6]. In addition, the PBM binding z-score in experiment [7] was 0.921; in experiment [8] it was 1.93; in [9], 1.14; in experiment [10], 4.2; in [11], 2.72; in experiment [12] it was 3.82. The PBM binding z-score in experiment [13] came to 4.58; in [14], 2.8; in experiment [15] it was 2.71; in experiment [16] it was 1.95; in experiment [17] it was 0.0307; in experiment [18], 1.27.

TAGCCTAGGTCATTCAGGGGCCAGTCTAGAAAGC: the PBM binding z-score was found to be 1.37 in experiment [1]; 2.68 in experiment [2]; 0.235 in experiment [3]; 0.0209 in experiment [4]; 2 in experiment [5]; 2.58 in experiment [6]. Further, the PBM binding z-score in experiment [7] is -0.494; in [8], 3.47; in [9], -0.518; in experiment [10], 3.75; in [11], 3.1; in experiment [12], 5.97. Besides, the PBM binding z-score in [13] came out at 4.33; in experiment [14], 1.66; in experiment [15], 2.98; in experiment [16], 3.27; in experiment [17], 0.478; in experiment [18], 1.43.

For ATCTATAGGTAAGACTCAGTTCAGTGAAGAACGC, the PBM binding z-score in experiment [1] was 1; in experiment [2], 0.562; in experiment [3] it was 0.789; in [4], 1.3; in [5], 0.365; in [6], 1.49. Besides, the PBM binding z-score stood at 1.21 in experiment [7]; 0.627 in [8]; 0.874 in [9]; 0.432 in experiment [10]; 0.556 in [11]; 0.524 in experiment [12]. The PBM binding z-score is 0.517 in experiment [13]; 0.507 in experiment [14]; 0.24 in experiment [15]; 0.633 in experiment [16]; 0.24 in [17]; 1.36 in [18].

For the sequence TCTGCTAGGTCAACGAGGGTCAGCTAATCTGCTA, the PBM binding z-score in [1] was 4.34; in experiment [2], 4.28; in experiment [3], -0.294; in [4], -0.307; in experiment [5] it was 2.15; in [6], 4.96. The PBM binding z-score in experiment [7] is -0.4; in [8] it was 4.03; in experiment [9] it was -0.252; in experiment [10], 4.65; in experiment [11], 4.57; in experiment [12], 5.29. For the same sequence, the PBM binding z-score is 6.13 in experiment [13]; 1.47 in experiment [14]; 3.94 in experiment [15]; 4.76 in experiment [16]; 1.14 in experiment [17]; 0.552 in experiment [18].

With CCGACTGGGGCAGAAAGGTTGCCATACCATCCGG, the PBM binding z-score in experiment [1] is 1.37; in experiment [2] it was 1.17; in [3], -1.21; in experiment [4] it was -1.54; in experiment [5], -0.128; in [6], -0.241. In addition, the PBM binding z-score in experiment [7] was -0.699; in experiment [8], -0.0627; in experiment [9], -0.964; in experiment [10], 0.6; in experiment [11], 0.631; in experiment [12], 0.253. The PBM binding z-score in experiment [13] is 0.175; in [14], -1.11; in experiment [15], 0.422; in experiment [16], -0.0628; in experiment [17], -0.642; in experiment [18], -0.404.

Take TGTCAAAGTTCAAAAGTAACGTAAGTATCCACAC: the PBM binding z-score is -0.0254 in [1]; 3.6 in [2]; 1.92 in [3]; 2.39 in experiment [4]; 1.89 in [5]; 4.46 in experiment [6]. For the same sequence, the PBM binding z-score in experiment [7] is 3.74; in [8] it was 3.65; in experiment [9], 1.1; in experiment [10], 4.6; in experiment [11], 3.09; in experiment [12], 5.13. Further, the PBM binding z-score was 5.21 in experiment [13]; 4.25 in [14]; 4.57 in experiment [15]; 1.86 in experiment [16]; -0.26 in experiment [17]; 3.51 in experiment [18].

The values are drawn from the supplement of paper PMC6555819.
